Screening results as filed in PubChem BioAssay.
KB-3-1 tox: kills parental KB-3-1 adenocarcinoma cells | 400,000 tested, 1.4% active | KB-3-1 viability, CellTiter-Glo ATP luminescence, 72 h | Potency, µM (titrated, usually from 46.1 µM), actives largely listed as cytotoxic; note: nearly all actives have a fitted effect of over 60% in size
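Here the drug-naive KB-3-1 line serves as comparator for MDR sub-line selectivity; cells received compound titrations, 72 h at 37 °C, then CellTiter-Glo readout.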
ATXN2 expr inh: reduces ATXN2 reporter expression in HEK-293 cells; HEK-293 ATXN2-luciferase reporter, luminescence, 24 h; 360,000 tested, 0.72% active; Potency, µM (top dose mostly 57 µM), most hits filed as inhibitors; note: nearly all actives have a fitted effect of over 55% in size
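ATXN2-luciferase reporter cells (luciferase flanked by upstream and downstream ATXN2 gene portions) were treated 24 h at 37 °C with compounds at up to 57 uM. SteadyGlo luminescence gave expression; GF-AFC fluorescence gave viability.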
TGFb inhibitor: blocks TGF-b signaling; HepG2 CAGA-GFP TGF-b/SMAD3 reporter, GFP fluorescence, 18 h; TGF-beta stimulated, 500 pg/mL final; Potency, µM (titrated, usually from 46.1 µM), most hits filed as inhibitors; 410,000 tested, 1.2% active; AID 588855; note: nearly all actives have a fitted effect of over 65% in size
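Inhibition was scored as loss of TGF-beta-induced (500 pg/mL final, 18 hours, 37 degrees C) GFP in HEPG2 cells carrying a CAGA-GFP reporter, in DMEM with 1% FBS. Well GFP was summed per cell; Activity was normalised to unstimulated and stimulated DMSO wells, then concentration-response fitting.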
KB-V1 MDR tox: KB-V1 MDR subline cytotoxicity. KB-V1 MDR cells viability, CellTiter-Glo, 72 h. 400,000 tested, 3.4% active. AID 1347076. Potency, µM (titrated, usually from 46.1 µM), hits mostly cytotoxic; note: nearly all actives have a fitted effect of over 60% in size
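Readout: CellTiter-Glo luminescence, 10 min after addition. Cells: KB-V1 MDR subline, 72 h at 37 degrees C with compound. Analysis: corrected, normalized data fitted to concentration-effect curves.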
HepG2 viability: kills HepG2 cells in TGF-b inhibitor counter-screen. HepG2 CAGA-GFP viability, ATP luminescence, 18 h. Potency, µM (titrated, usually from 46.1 µM), most hits filed as cytotoxic. 410,000 tested, 0.76% active. AID 588856
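HepG2 CAGA-GFP cells (1000/well, DMEM with 1% FBS) received compound, then TGF-beta at 500 pg/mL final, and were incubated 18 hours at 37 degrees C. Viability was read by CellTiter-Glo luminescence. Media-only wells were set as complete cell-killing and DMSO as no toxicity.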
S2 tox: viability counter-screen for ATXN expression inhibitors; S2 cells (HEK-293 line with an ATXN2-luciferase reporter) viability, CellTiter-Fluor protease fluorescence, 24 h; Potency, µM (titrated, usually from 56.7 µM), most hits filed as cytotoxic; 400,000 tested, 0.49% active; note: nearly all actives have a fitted effect of over 40% in size
Numbers stand for hits; 0 = inactive; ? = inconclusive; - = no result given. Sampled rows, rich in hits. Any-hit rate of the full collection: about 5.9%. Calls come from the whole dose curve; as a rule, active = well fitted curve in the direction sought with a large enough effect; inconclusive = small, poorly fitted or top-dose-only effect, or another doubt; inactive = no such curve, though single readings can be large; an effect the other way counts as inactive or inconclusive.

SMILES	KB-3-1 tox	ATXN2 expr inh	TGFb inhibitor	KB-V1 MDR tox	HepG2 viability	S2 tox
Cc1ccc(C(C(=O)NCc2ccccc2)N(Cc2cccs2)C(=O)c2ccc3c(c2)OCCO3)cc1 (stereo not given)	?	?	0	0	0	0
O=C(/C=C/c1ccccc1)c1ccccc1	0	0	?	?	0	0
CCNc1nc(NCc2ccccc2)nc(SCC(=O)Nc2ccccc2)n1	?	0	?	2.3µM	0	0
Cc1c(C(=O)Nc2ccc(S(=O)(=O)N(C)C3CCN(C)CC3)cc2)oc2c(Cl)cccc12	?	25µM	?	?	0	-
Cc1cc(C)cc(Oc2nc3c(c(=O)n(C)c(=O)n3C)n2Cc2ccc(F)cc2)c1	0	0	0	0	0	0
O=C(Nc1ccc(Cl)cc1)c1cccc(N2C(=O)C3C4CCC(C4)C3C2=O)c1 (stereo not given)	?	0	0	8.2µM	0	0
COc1ccc(-n2c(CNC(=O)c3cccc(OC)c3OC)nnc2SC)cc1	-	-	-	-	-	0
COC(=O)c1ccc(Cn2c(C)c(C(=O)NCc3ccc(C#N)cc3)sc2=O)o1	0	0	0	23.1µM	0	0
CCCC(C)c1nc(C(N)=O)c2[nH]c(=O)n(-c3ccc(OC)c(OC)c3)c2n1 (stereo not given)	0	0	0	5.8µM	0	0
COc1ccc(C2=Nc3ccccc3N(C(=O)c3ccc4c(c3)OCO4)C2C(=O)NCc2ccccc2)cc1 (stereo not given)	4.6µM	-	-	?	-	-
CCN(CC)CCCN=C1N[C@@H](c2cccc(F)c2)C(C(=O)OC)=C(C)N1Cc1ccccc1	?	22µM	?	?	0	25µM
Cc1ccc(N(CC(=O)Nc2c(C)n(C)n(-c3ccccc3)c2=O)S(C)(=O)=O)cc1C	0	0	0	?	0	0
Clc1ccc2nc(N3CCNCC3)nc(-c3ccccc3)c2c1	?	?	?	18.4µM	12.6µM	0
Cc1cccc(-n2c(SCC(N)=O)nc3c(c2=O)C2(CCCC2)Cc2ccccc2-3)c1	?	0	?	3.26µM	0	0
O=C(Nc1ccc(N2CCOCC2)nc1)c1ccc(C(F)(F)F)cc1	?	0	0	8.2µM	0	0
CNc1nc(-c2ccc3c(c2)CCN3C(=O)c2cccc(F)c2)cs1	15µM	0	0	0	0	?
CC(C)(C)NC(=O)Nc1nnc(-c2ccncc2)s1	?	-	-	0	-	-
CCCC(CCC)=NNc1ccc(S(=O)(=O)Nc2ccccc2OC)cc1[N+](=O)[O-]	0	0	0	11.6µM	0	0
O=C1C=C(NCCc2cc(Br)c(O)c(Br)c2)C(=O)c2ncccc21	7.3µM	9.5µM	?	5.8µM	7.1µM	?
Nc1nc(N)c(N)c(=O)[nH]1	0	-	0	0	0	-
COC(=O)c1ccc(Cl)cc1NC(=O)NC(C)c1c(-n2cccc2)sc(C)c1C (stereo not given)	-	-	-	-	0	-
CCOc1ccccc1C1C(C(=O)OC)=C(N)OC2=C1C(=O)CCC2 (stereo not given)	0	0	0	0	0	0
COc1ccccc1CNC(=O)c1cccc(Nc2nc3ccccc3n3nnnc23)c1	0	0	?	0	0	?
Oc1cc(-c2nc3ccccc3s2)cc2c1OCCN(Cc1cccn1-c1nccs1)C2	-	-	-	-	-	0
CCOC(=O)C1=C(C)NC(=O)NC1C (stereo not given)	0	0	0	0	0	0
SMILES	KB-3-1 tox	ATXN2 expr inh	TGFb inhibitor	KB-V1 MDR tox	HepG2 viability	S2 tox
COc1ccc(NC(=O)N2CCC(n3c(C)nc4cccnc43)CC2)cc1OC	0	0	0	0	0	?
CCOc1ccc(C(=O)NCC(c2cccs2)N(C)C)cc1OCC (stereo not given)	0	0	0	23µM	0	0
Cc1ccc(C)c(Nc2nn3c(=O)c4ccc(C(=O)NCCc5ccccc5)cc4nc3s2)c1	0	0	0	0	0	0
N#Cc1cc2ccccc2nc1N	0	0	?	0	0.28µM	0
CCOC(=O)N1CCN(c2ncnc3c2[nH]c2ccc(F)cc23)CC1	?	?	0	?	0	?
C=CC(=O)Nc1cccc(Nc2nc(NC3CCC(N(C)C)CC3)nc3c2ncn3C(C)C)c1 (stereo not given)	-	0.0306µM	-	-	-	-
CCCCCCc1cc2cc(-c3nnc(-c4ccc(C)cc4)o3)c(=O)oc2cc1O	0	0	0	0	0	-
CSc1ccccc1NC(=O)CN(c1ccccc1Br)S(C)(=O)=O	0	0	0	14.6µM	0	0
C=CCN1C(=O)/C(=C/c2ccc(O)c(OC)c2)S/C1=N/c1nccs1	0	0	0	15µM	0	0
O=c1c2c(nc3c(-c4ccccc4)c[nH]n13)CCC2	?	0	0	?	0	0
CNC[C@H](CC1CCCCC1)NC[C@H](Cc1ccccc1)NCCC12CC3CC(CC(C3)C1)C2	?	0	?	18µM	13µM	16µM
Cc1ccc(NC(=O)c2cc(NC(=O)c3ccco3)ccc2N2CCCCC2)cc1	0	0	?	0	0	0
CCc1oc(C(=O)OC)cc1CSC(=N)N	?	0	0	0	15.8µM	0
Cc1cccc2c1c1ccc3c(c1n2C)C(=O)C=CC3=O	0	-	15.8µM	0	0	0
CCOC1=C2CN(S(=O)(=O)c3ccc(C)cc3)[C@@H](c3cccc4ccccc34)C[C@H]2[C@H]2C(=O)N(c3ccccc3)C(=O)[C@H]2C1	0	0	0	0	0	0
COc1ccc(/C=N/OCC(=O)NC(c2ccccc2)c2ccccc2)c(OC)c1	0	0	?	23.1µM	0	0
CC(=O)NN1C(=O)c2ccc3c4c(ccc(c24)C1=O)C(=O)N(NC(C)=O)C3=O	?	-	7.94µM	0	10µM	-
O=c1c2c(nc3c(-c4ccc(Cl)cc4)c[nH]n13)CCC2	?	12.6µM	?	4.61µM	0	?
CCn1c(SCC(=O)Nc2ccc(C(C)=O)cc2)nc2nc3c(cc2c1=O)COC(C)(C)C3	0	-	0	0	0	0
CCCOc1ccc(C(=O)NNC(=S)NC(C)=O)cc1	16µM	?	0	0	0	?
NC(=S)n1[nH]c(-c2ccc([N+](=O)[O-])cc2)c(N=Nc2cccc(Cl)c2)c1=O	20.6µM	?	?	?	0	?
COc1cc(C)c(Sc2cnc(NC(=O)c3ccc(CNC(C)C(C)(C)C)cc3)s2)cc1C(=O)N1CCN(C(C)=O)CC1 (stereo not given)	-	8.63µM	-	-	-	-
CN(C)c1ccc(CNC(=O)C2CCN(S(=O)(=O)c3ccc4c(ccn4C)c3)CC2)cc1	0	0	?	0	0	0
CCC1CN(CCNC(=O)c2ccc3c(c2)OCCO3)Cc2cc(OC)ccc2O1 (stereo not given)	-	-	-	-	-	0
CCCC(=O)NC(c1ccc(C(C)C)cc1)c1ccc2cccnc2c1O (stereo not given)	5.2µM	?	0	?	0	0
CCC(CO)Oc1cc(NCc2cccnc2)c2ncn(C(C)C)c2c1 (stereo not given)	0	0	0	0	0	0
